Screening results from PubChem BioAssay.
This is a sample that favours compounds with a hit; in the whole collection about 6.6% have one here.
BoNT A protease = inhibitors of Botulinum neurotoxin A light chain protease. multiplex microsphere protease substrate cleavage, flow cytometry. inhibition, % at 10 µM. 0.17% of 360,000 active. AID 588499; in the data active = inhibition above about 30%; inconclusive = no clear call, values can overlap the other calls
Autofluor counter = counter-screen for toxin protease inhibitors: compound fluorescence | compound autofluorescence counterscreen, microsphere flow cytometry; hits give high values | fluorescence intensity (test concentration not listed) | 3.1% of 360,000 active; in the data active = fluorescence intensity above about 16000; inconclusive = no clear call, values can overlap the other calls
GDH-TPI counter-1 = GDH-TPI coupled enzyme inhibition counter-screen | GDH-TPI coupled enzyme counterscreen, NADH absorbance | inhibition, % at 4.8 µM | 1.2% of 360,000 active | AID 588335; in the data active = inhibition above about 30%
BoNT F protease = BoNT F light chain protease inhibition; Multiplex microsphere protease cleavage assay, flow cytometry; inhibition, % at 10 µM; 0.22% of 360,000 active; AID 588497; in the data active = inhibition above about 35%, passing the limit was not always enough; inconclusive = no clear call, values can overlap the other calls
Anthrax LF inh2 = anthrax lethal factor protease inhibition | multiplex microsphere protease cleavage assay, LF | inhibition, % at 10 µM | AID 588501 | 0.12% of 360,000 active; in the data active = inhibition above about 30%; inconclusive = no clear call, values can overlap the other calls
Mtb FBA inh = inhibitors of M. tuberculosis fructose-bisphosphate aldolase; P9WQA3; inhibition, % at 1 µM; 2.3% of 360,000 active; purified M. tuberculosis FBA, fluorescence read-out
Mtb FBA inh conf = confirmation of M. tuberculosis fructose-bisphosphate aldolase inhibitors; shares compounds with Mtb FBA inh; purified M. tuberculosis FBA, fluorescence read-out; inhibition, % at 1 µM; 78% of 5,600 active
GDH-TPI counter-2 = GDH-TPI inhibition counter-screen for FBA inhibitors | inhibition, % at 1 µM | AID 652141 | shares compounds with Mtb FBA inh | GDH-TPI coupled enzyme counterscreen, fluorescence | 81% of 5,600 active; in the data active = inhibition above about 10%
A number is an active result; n = inactive; u = inconclusive; x = no result given; + = active, no number. Rule as the data show it, unless noted: active = inhibition above about 27%; inactive = the rest.

SMILES	BoNT A protease	Autofluor counter	GDH-TPI counter-1	BoNT F protease	Anthrax LF inh2	Mtb FBA inh	Mtb FBA inh conf	GDH-TPI counter-2
Oc1ccc(N2CCN(C(=S)NCCc3ccccc3)CC2)cc1	n	n	n	n	n	n	x	x
Cc1cccn2c(=O)c3cc(C(=O)NC4CCCC4)sc3nc12	x	x	n	x	x	91	66	51
COc1ccc2oc(C(=O)OCC(=O)N(C)Cc3ccccc3)c(C)c2c1	x	x	n	x	x	31	158	168
Cc1cc(=O)oc2cc(OC(=O)c3ccccc3)ccc12	n	n	n	n	n	75	+	+
Nc1nccc(/C=C/c2ccc(Cl)cc2)n1	n	n	n	n	n	30	84	49
Cc1ccc(S(=O)(=O)N2[C@@H](c3cccc(C)c3)C(C(=O)O)=C[C@H]2C(C)(C)C)cc1	n	n	n	n	n	n	x	x
O=S(=O)(c1cccs1)N1CCN(c2ncccn2)CC1	n	n	n	n	n	n	x	x
Fc1ccccc1-c1nc2nc3ccccc3nc2n1CC1CCCO1 (centres undefined)	n	u	59	u	n	60	n	n
COC(=O)C1=CN(Cc2cccs2)C=C(C(=O)OC)C1c1cccc(Cl)c1	n	n	n	n	n	71	65	53
Cc1cc2nc(-c3cccnc3SCC(=O)NCc3ccco3)[nH]c2cc1C	n	22154	n	n	n	40	n	n
COc1ccc(/C=C/C(=O)NC(CCSC)C(=O)O)cc1 (centres undefined)	n	n	n	n	n	n	x	x
O=C(Nc1ccccc1)Nc1cccc2ccccc12	n	n	n	n	n	n	x	x
CCC(C)N(C(=O)c1csnn1)C(C(=O)NC1CCCC1)c1c(F)cccc1Cl (centres undefined)	n	n	n	n	n	n	x	x
Cc1cc(S(=O)(=O)Nc2ccc(C(=O)NCc3cccnc3)cc2)ccc1F	n	u	n	n	n	n	x	x
COC(=O)c1cc(-c2c(C)oc3cc(OC(C)C)ccc3c2=O)c(C)o1	n	n	n	n	n	n	x	x
COc1ccc(-c2cc3cc(-c4cc(OC)c(OC)c(OC)c4)ccc3o2)cc1	n	n	n	n	n	n	x	x
O=C(CN1C(=O)CCS(=O)(=O)c2ccccc21)Nc1ccc(Cl)cc1	n	n	n	n	n	n	x	x
CCCc1nc2ccccc2c(=O)n1CCc1ccccc1	n	n	n	u	n	n	x	x
O=C(OCC(=O)N(CCc1ccccc1)Cc1ccccc1)c1ccc(F)c(S(=O)(=O)N2CCOCC2)c1	n	n	n	n	n	n	x	x
COc1cc2ccccc2cc1C(=O)OCC(=O)c1c(N)n(C)c(=O)n(C)c1=O	n	n	n	n	n	28	178	142
CCN1CCN(C(=O)COc2ccc3c(c2)C(=O)CC2(CCN(C(C)=O)CC2)O3)CC1	n	n	n	n	n	33.0	60.9	56.2
Cc1ccc(CNc2ncnc3ccc(-c4ccc(CO)o4)cc23)o1	n	n	n	n	n	81.4	n	n
Nc1ccc[n+](Cc2ccccn2)c1	n	n	n	n	n	60.7	n	n
CC(C(=O)Nc1ccccc1C#N)N1C(=O)NC2(CCCCCC2)C1=O (centres undefined)	n	n	n	n	n	n	x	x
O=c1cc(Nc2ccc3c(c2)OCCO3)[nH]c(=O)n1-c1ccc(Cl)cc1	n	n	n	n	n	33.5	77.9	69.0
SMILES	BoNT A protease	Autofluor counter	GDH-TPI counter-1	BoNT F protease	Anthrax LF inh2	Mtb FBA inh	Mtb FBA inh conf	GDH-TPI counter-2
O=C(Cn1c(C(=O)O)cc2ccccc21)c1ccccc1	n	n	n	n	n	n	x	x
COc1ccc(OC)c(N)c1	n	n	n	n	n	n	x	x
C/C(=N\N=C(N)N)c1ccc(Cl)cc1Cl	n	n	n	n	n	28	29	17
COc1ccc(-c2noc3c2-c2nc(-c4ccc(Cl)cc4)sc2CC3)cc1	n	n	n	n	n	n	x	x
CCN(CC)S(=O)(=O)c1ccc(N2CCCCC2)c(NC(=O)c2ccncc2)c1	n	n	n	n	n	n	x	x
O=C(O)c1ccc(-n2cc(-c3cc4ccccc4oc3=O)[nH]c2=S)cc1	n	n	n	n	n	32.3	139.2	98.7
COc1ccc(-n2cc(CN[C@H]3CCCCNC3=O)c(-c3cccc(F)c3)n2)cc1	n	n	n	n	n	56.6	n	n
COc1ccc(Br)cc1/C=C\C(=O)NCc1cccnc1	n	n	n	n	n	n	x	x
CCC(C)(C)NC(=O)CN(Cc1ccco1)C(=O)CCC(=O)Nc1nccs1	n	n	n	n	n	n	x	x
C/C(=N/NC(=O)COc1ccc(C(C)(C)C)cc1)c1ccc(N2CCOCC2)cc1	n	n	n	n	n	n	x	x
COc1ccc(-c2nnc(SC)o2)c(OC)c1	n	n	n	n	n	n	x	x
Cc1ccc(Cc2c(-c3cccc(Cl)c3)nc3cc(C)c(Br)c(C)n23)cc1	n	n	x	n	n	n	x	x
O=C(C[C@H]1C/C=C\CC[C@@H](Cc2ccc(F)cc2)C(=O)OCCNC1=O)NCCO	n	n	n	n	n	n	x	x
CSCC[C@H](NC(=O)Cc1c(C)c2c(cc(C)c3c(C)coc32)oc1=O)C(=O)O	n	n	n	n	n	53	+	187
Cc1cccc(C2Nc3ccccc3C(=O)N2c2ccc(F)cc2)n1 (centres undefined)	n	n	n	n	n	49	n	n
Fc1ccc(-c2cn3ccccc3n2)cc1	n	n	n	u	n	n	x	x
Cc1cc(=O)oc2cc(OCC(=O)OCC(=O)NC(C)C)ccc12	n	n	n	n	n	48.2	106.9	84.9
COC(=O)C1=CN(Cc2cccs2)C=C(C(=O)OC)C1c1ccc(OC)cc1OC	n	n	n	n	n	85	89	93
NC(=O)c1nsc(C(=O)N(c2ccccc2F)C(C(=O)NCc2ccc(F)cc2)c2ccc(O)cc2)c1N (centres undefined)	n	n	n	n	n	35.1	144.6	106.8
CCOc1ccc(-c2c(C)n([O-])c3c([n+]2=O)CCCCC3)cc1	n	n	n	n	n	n	x	x
Cc1nn(Cc2ccccc2Cl)c2sc(C(=O)Nc3ccccc3N3CCOCC3)cc12	n	n	n	n	n	97.4	71.8	63.6
CCn1c(Cc2ccccc2)nnc1SCC(=O)Nc1nc2ccccc2s1	n	n	n	n	n	n	x	x
COC(=O)c1ccc(C(c2c(C)n(C)n(-c3ccccc3)c2=O)c2c(C)n(C)n(-c3ccccc3)c2=O)cc1	n	n	n	u	n	n	x	x
Cc1c(CC(=O)O)c(=O)oc2cc(OCc3ccc(Br)cc3)ccc12	n	n	n	n	n	86	139	122
CC(C)NC(=O)NC(=O)COc1ncnc2sccc12	n	n	n	n	n	n	x	x
COc1cccc(/C=C2\SC(=O)N(CCC(=O)NC3CCS(=O)(=O)C3)C2=O)c1 (centres undefined)	n	n	n	n	n	n	x	x
